# Data from ChEMBL document CHEMBL3988442, “University of Dundee, Small-Polar-MMV Screening Library” (2021).
# The whole screen tested about 53,000 compounds, of which about 900 (1.7%) showed an effect of 50% or more. The full list was thinned out, with strong results kept by preference.
# Test system: Mycobacterium tuberculosis
# Experiment: Cornell - Phenotypic assay to identify agents that inhibit growth of Mycobacterium tuberculosis
# Format: functional
# Set-up: scale not given: direction of the effect not stated beside the values
# Conditions: 10 mM as filed; unlikely as a test dose
row,Structure (SMILES),Percent Effect [%]
1,CN(Cc1cc2cc(F)ccc2[nH]1)C(=O)C1CC(=O)N(C2CC2)C1 (configuration not stated),52.25
2,Cn1cc(S(=O)(=O)N2CCC(OCCCc3ccccc3)C2)cn1 (configuration not stated),25.94
3,Cc1cc(NC(=O)N2CCOC(C(N)=O)C2)ccc1Br (configuration not stated),15.45
4,CCCn1cc(Cl)c(C(=O)N2C[C@H]3C[C@H](OC)C[C@H]3C2)n1,4.304
5,Cc1cc(NC(=O)NCc2nccn2C)ccc1OC(C)C,35.97
6,CCCC(=O)N(CCCN1CCOCC1)c1nc2c(C)c(C)ccc2s1.Cl,69.7
7,CNC(=O)Cn1ccc2ccc(NC(=O)C(C)C)cc21,6.028
8,O=C1CCC(c2nc(C3CCN(C(=O)C4CC4)CC3)no2)N1 (configuration not stated),13.14
9,Cc1ccc(CN2CCCC(c3cnccn3)C2)s1 (configuration not stated),14.09
10,CNC(=O)[C@@H]1CN(C(=O)C(C)C)C[C@H]1c1ccnc(N2CCCC2)n1.Cl,37.07
11,CCc1nc(CN(C)Cc2nnc(-c3cccs3)o2)cs1,57.32
12,OC(COCc1ccco1)CN1CCC(Cn2cccn2)CC1 (configuration not stated),-18.82
13,Cc1ccc(CNCc2cccc(NC(=O)CCN3CCOCC3)c2)s1,14.02
14,CCC(CN1CCCC1)n1cncc1-c1cnn(Cc2ccccc2)c1.Cl (configuration not stated),36.43
15,O=C(C1=CCCC1)N1C[C@@H]2COC[C@]2(COCc2ccncc2)C1,-20.46
16,COC(=O)CCNC(=O)c1ccoc1CN1c2ccccc2CC1C (configuration not stated),59.33
17,CN1CCC(c2cc(CCO)ncn2)C1 (configuration not stated),-9.182
18,Cc1cc(N2CCCC2c2nnc3n2CCCCC3)nc(N)n1 (configuration not stated),-31.59
19,CCc1cnc(CN(C)C2CCN(Cc3nnc(C4CC4)n3C)C2)o1 (configuration not stated),31.65
20,COCCN1C(=O)CC(N2CCN(c3ccccc3)CC2)C1=O (configuration not stated),12.26
21,CCS(=O)(=O)Nc1cnn(Cc2cccc(Cl)c2)c1,-14.58
22,Cc1ccc(-n2cnnn2)cc1NCC(=O)Nc1cc(F)ccc1F,11.17

row,Structure (SMILES),Percent Effect [%]
1,CCc1cc(N(C)Cc2ccno2)n2nc(C)c(C)c2n1,28.15
2,CCNC(=O)[C@H]1CN(Cc2ccccc2)C[C@@H]1C(=O)c1ccccc1,41.32
3,CC(Cn1cc(Cl)cn1)C(=O)Nc1ccc(CN2CCCCCC2)cc1 (configuration not stated),-18.96
4,CC(C)CCc1n[nH]c(C(=O)O)c1Br,50.18
5,O[C@@H]1C[C@H]2CN(Cc3ccccc3)[C@H](Cc3ccccc3)CN2C1,7.945
6,COc1ccc2[nH]c(CNc3cc(C4CCNCC4)nc(C)n3)cc2c1,70.58
7,Cc1cnn(CC2CN(CCc3ccccn3)CCO2)c1 (configuration not stated),-8.826
8,Cc1cc(NC(=O)Cn2ccc(=O)c3ccccc32)[nH]n1,-8.025
9,CCc1cnc(NC(=O)NC2CCN(C3CCCC3)CC2)s1,-3.242
10,COC(=O)Cn1nc(-c2ccccc2F)ccc1=O,-14.4
11,O=C(NCCc1cc(N2CCOCC2)nc(NC2CC2)n1)C1CCCO1 (configuration not stated),34.16
12,c1cc(CNc2ncc(-c3cnccn3)c(C3CC3)n2)ccn1,-5.136
13,Cc1nn(C)c2c(=O)n(CC(=O)NCCC(C)C)ccc12,2.416
14,CC(NC(=O)N1CCN(c2cccs2)CC1)c1ccc(C#N)cc1 (configuration not stated),66.35
15,COc1ccc(CNC(Cc2ccsc2)c2ccc(C)cn2)cc1OC.Cl (configuration not stated),26.36
16,Cc1nccn1Cc1nnc(C2CCCN(c3ncccn3)C2)n1C (configuration not stated),-33.54
17,O=C(c1ccc(O)c(Cl)c1)N1CCN(c2nccs2)CC1,19.4
18,O=C(c1cc(COc2ccc3c(c2)OCO3)[nH]n1)N1CCOCC1,35.93
19,COc1cccc(CNCc2cccc(Cl)c2)c1O,2.888
20,O=C1NC2(CCc3ccccc31)CCN(C(=O)c1ccncc1)C2 (configuration not stated),9.772
21,Cn1ncc2c(N3CCN4CCCCC4C3)nc(C3CCCC3)nc21 (configuration not stated),27.57
22,Cc1nc(CNCC2CN(C)CCO2)cs1 (configuration not stated),0.5218

row,Structure (SMILES),Percent Effect [%]
1,COc1cccc(C2CC(=O)Nc3nc(N4CCCCC4)sc32)c1OC (configuration not stated),70.71
2,Cc1noc(C(C)C)c1C(=O)NS(=O)(=O)c1ccc(Cl)cc1,78.7
3,Cc1cnn(CC2CN(CC(=O)N(C)Cc3cnn(C)c3)CCO2)c1 (configuration not stated),-28.01
4,COCC(=O)Nc1ccc(Oc2ccsc2C(=O)O)cc1,86.45
5,CCc1nnc(Nc2cc(C)nc(C3CCN(c4ccncn4)C3)n2)s1 (configuration not stated),-19.2
6,Cc1cn2c(n1)CCC(NC(=O)CCOc1ccccc1F)C2 (configuration not stated),-34.23
7,CC(C)c1nc(N2CCC(N3CCCCCC3)CC2)c2cnn(C)c2n1,30.23
8,CO[C@@H]1CCN(c2nnc(C)s2)C[C@@H]1Cc1ccccc1.O=C(O)C(F)(F)F,33.57
9,Cc1noc(C)c1S(=O)(=O)N1CCc2nc(C3CCNCC3)ncc2C1.Cl,6.846
10,Cc1nn(C)cc1C(=O)Nc1cccc(CN2CCC(CO)CC2)c1,-50.57
11,c1cnc2[nH]c(C3CCCC3)c(CN3CCCCC3)c2c1,34.75
12,O=C(O)C(F)(F)F.c1cnc(N2CCC3(COCc4cnc(-c5cccnc5)nc43)C2)nc1 (configuration not stated),-17.47
13,CCOCCN(C)C(c1cccnc1)c1ccc(F)cc1F (configuration not stated),14
14,O=c1c2ccccc2nc2n1C(CSc1ccc(Br)cc1)CN2 (configuration not stated),19.98
15,CCc1ccc(C(=O)N2CCC(Nc3ccc(C)nn3)CC2)o1,29.19
16,COc1cccc(N2CCN(Cc3ccc4occc4c3)CC2=O)c1,21.65
17,O=S(=O)(Nc1cnc(N2CCCC2)nc1)c1ccc(C(F)(F)F)cc1,101.9
18,Cn1cnc(CN2Cc3nccn3CC2c2ccccc2)c1 (configuration not stated),25.78
19,CCC(CN1CCCC1)n1cncc1-c1cnn(-c2ccc(F)cc2)c1.Cl (configuration not stated),20.09
20,CCc1nnc(CN(C)c2cc(C)nc3c(C)c(C)nn23)o1,-22.97
21,CCc1onc(C)c1C(=O)N1CCC(c2cc3ncccc3cn2)CC1,-10.62
22,CC(C)NC(=O)[C@H](C)NC(=O)N1CCN(c2ccc(Cl)cc2)CC1,-2.997

row,Structure (SMILES),Percent Effect [%]
1,CCc1ccc(S(=O)(=O)Nc2cc(OC)c(OC)cc2C(=O)O)s1,16.65
2,CCN(CC)C(=O)CSc1nnc(CCNC(=O)OC(C)(C)C)o1,-12.06
3,Cc1ccccc1CN1CCCC1c1cccc(Nc2nccs2)n1 (configuration not stated),44.82
4,CC1CCN(c2ncc(-c3ccccc3F)c(-c3nccn3C)n2)CC1,-10.24
5,CCC(C)NC(=O)c1coc(COc2cccc(F)c2)n1 (configuration not stated),60.97
6,CCNc1ncc(C(=O)NCc2ccc3nsnc3c2)cn1,105.6
7,Cn1ccc(-c2cc(C(=O)N3CCC(O)CC3)c3ccccn23)n1,-33.58
8,CC(=O)N1CCCC1c1nc(CN(C)C(=O)C(C)C)cc(N(C)C)n1 (configuration not stated),52.18
9,Cl.Cn1ccnc1CNC(=O)c1ccnc(C2CCNCC2)c1,-5.824
10,Cl.Cl.O=C(CN1CCN(CC(O)C2CC2)CC1)NCc1ccc(F)cc1 (configuration not stated),12.18
11,O=C(O)c1cc(/C=C/c2cccc3ccccc23)ncn1,65.34
12,NC(=O)C1CCCN1Cc1cccc(NC(=O)c2ccc(Cl)cc2F)c1 (configuration not stated),-4.35
13,Fc1ccccc1CN1CCCN(c2ncnc3[nH]ccc23)CC1,14.79
14,CC(C)c1cc(CN(C)C(=O)CN2CCNC2=O)no1,-1.518
15,O=C(NCc1ccccc1)NCc1nc(-c2ccncc2)n[nH]1,13.27
16,Cl.NC1CCc2nc(-c3cccnc3)nc(Nc3ccc(F)cc3)c2C1 (configuration not stated),98.04
17,O=C(c1sccc1Cl)N1CCC(Cn2cc(CO)nn2)CC1,28.9
18,COC1CCCN(C2CCN(c3cccc(-c4csc(C)n4)c3)CC2)C1 (configuration not stated),-0.3551
19,Cc1nc(-c2ccncc2)nc(N(C)CCc2ccncc2)c1C,-4.993
20,Cc1cnn(CC2CCCCN2Cc2nc(N)c3ccccc3n2)c1 (configuration not stated),31.76
21,OCCNc1nc(NCCc2ccccc2)nc2nccnc12,11.82
22,Cc1nc([C@@H]2C[C@@H]3CCN(C(=O)Cc4cccs4)C[C@H]3O2)no1,53.11

row,Structure (SMILES),Percent Effect [%]
1,O=C(O)C(F)(F)F.c1cncc(-c2ccc3c(c2)C2(CC3)CCN(c3nncs3)CC2)c1,85.45
2,CC(C)(C)Oc1ccc(NCC(=O)NCc2ccco2)cc1,108
3,CC(C)Sc1ncccc1C(=O)NCc1ccc(O)cc1,-23.95
4,O=C(CN1CC(c2nc(-c3ccco3)no2)C1)NCc1ccc(F)cc1.O=C(O)C(=O)O,26.13
5,Cc1nc2c(NC(CC(C)(C)C)c3cccnc3)ncnc2o1 (configuration not stated),-7.649
6,Cc1nc2c(c(NCc3cc4ccccc4s3)n1)CCNCC2,31.59
7,Cc1ccc(N2N=C(C(N)=O)S(=O)(=O)c3cccnc32)cc1,106.9
8,Br.O=C(CN(C1=NCCCC1)c1ccccc1)c1ccc(OC(F)F)cc1,62.24
9,CN1C(=O)C2(CC(=O)Nc3[nH]ncc32)c2cc(Cl)ccc21 (configuration not stated),9.602
10,COc1cc(-n2cc(CCO)cn2)ccc1NC(C)=O,12.75
11,Cc1cnc(N2CCOC3(CCCN(C(=O)C(C)C)C3)C2)nc1 (configuration not stated),8.771
12,Cl.c1csc(-c2noc(C3CNC3)n2)c1,106.9
13,Cc1nc(Cn2c3c(ccc2=O)CC(NC(N)=O)CC3)cs1 (configuration not stated),-11.16
14,Cc1cc(NC2CCN(c3ccc(F)cc3)CC2)n2nc(C)cc2n1,39.2
15,c1ccc(-c2cc(CN3C[C@@H]4CC[C@H](C3)N(CC3CC3)C4)on2)cc1,34.91
16,Oc1nc(N2CCOCC2)nc2c1CCN(Cc1cccc(F)c1)CC2,-50.2
17,CCS(=O)(=O)N1CC(c2nc(-c3cccs3)no2)C1,8.063
18,CCOC(=O)Cn1c(=O)nc2n1C(=O)N(c1ccccc1)C2,-0.8928
19,CN1CCC(NC(=O)Nc2ccc(Br)c(F)c2)C1=O (configuration not stated),8.703
